In the supplement of paper PMC7156485:
± gives the standard deviation of the averaged measurements.

What was measured:
Conditions in all cases: concentration: 10 µM; 24 h
HCC1569 [1] = experiment: cell number relative to DMSO (% of DMSO); higher = more cells (less growth inhibition / toxicity)
Method in brief: (§1)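 Treatment: HCC1569 and TDF cells, 800 per well in 384-well plates with RPMI and 10% FBS, were given compounds at 10 µM for 24 h at 37 °C, in triplicate. Readout: after 3.7% formaldehyde fixation, cells were stained with a rabbit anti-H1.0 antibody, an AlexaFluor 647 secondary and DAPI. Reported values are H1.0 nuclear intensity or cell number as percent of the plate control, taken as the median of replicates, with positional smoothing for HCC1569.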

TDF [2] = experiment: as above
Method in brief: as §1

TDF [3] = experiment: H1.0 immunofluorescence intensity relative to DMSO (% of DMSO); higher = stronger H1.0 induction, active = 120 or more
Method in brief: as §1

HCC1569 [4] = experiment: H1.0 immunofluorescence intensity relative to DMSO (% of DMSO); higher = stronger H1.0 induction, active = 140 or more
Method in brief: as §1
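Throughout, for H1.0 immunofluorescence intensity relative to DMSO: TDF is a line of transformed human dermal fibroblasts of mesenchymal origin.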
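Throughout, for cell number relative to DMSO: TDF denotes transformed human dermal fibroblasts of mesenchymal origin.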

Compound | cell number (HCC1569 [1]) | cell number (TDF [2]) | H1.0 immunofluorescence intensity (TDF [3]) | H1.0 immunofluorescence intensity (HCC1569 [4])
Cl.Cl.NCCSSCCN [Cystamine dihydrochloride] | 97.5 | 107 | 93.4 (inactive) | 101 (inactive)
CCCCCCCOc1cc2c(cc1/C(C)=C/c1ccc(C(=O)O)cc1)C(C)(C)CCS2(=O)=O | 96.9 | 101 | 88.9 (inactive) | 102 (inactive)
O=C1NC(=O)C(c2ccccc2)(c2ccccc2)N1 [5,5-Diphenylhydantoin] | 99.8 | 108 | 89.2 (inactive) | 100 (inactive)
Nc1ncnc2n[nH]c(Nc3ccc(F)cc3)c12 | 95.7 | 102 | 90.1 (inactive) | 118 (inactive)
CCN(CC)C(=O)c1ccc(Nc2nc(OCC3CCCCC3)c3[nH]cnc3n2)cc1 [Cdk2 Inhibitor IV,                 NU6140] | 73.4 | 51.1 | 98.1 (inactive) | 158 (active)
COc1ccccc1OCC(O)CO (stereo not given) [Guaifenesin] | 102 | 102 | 98 (inactive) | 116 (inactive)
COc1cc2ncnc(Nc3ccc(Cl)cc3Cl)c2cc1OC [Ste11 MAPKKK Activation Inhibitor] | 83.8 | 97.5 | 89.8 (inactive) | 130 (inactive)
CN(CCOc1ccc(NS(C)(=O)=O)cc1)CCc1ccc(NS(C)(=O)=O)cc1 [Dofetilide] | 98 | 121 | 103 (inactive) | 99.5 (inactive)
COc1cc(C(=O)OCCCCN=C(N)N)cc(OC)c1O | 103 | 95.8 | 102 (inactive) | 104 (inactive)
Cl.Clc1cccc(Cl)c1NC1=NCCN1 [Clonidine.HCl] | 103 | 100 | 84.7 (inactive) | 101 (inactive)
O=c1c(-c2ccc(F)cc2)c(-c2ccncc2)[nH]n1-c1ccc(Cl)cc1 [p38 MAP Kinase Inhibitor] | 102 | 111 | 95.2 (inactive) | 110 (inactive)
O=C(CCCN1CC=C(n2c(=O)[nH]c3ccccc32)CC1)c1ccc(F)cc1 [Droperidol] | 107 | 98.1 | 91.1 (inactive) | 89.2 (inactive)
CCC1(O)C(=O)OCc2c1cc1n(c2=O)Cc2cc3c(CN(C)C)c(O)ccc3nc2-1.Cl (stereo not given) [Topotecan.HCl] | 65.7 | 17.1 | 154 (active) | 96.3 (inactive)
CC(C=CC1=C(C)CCCC1(C)C)=CC=CC(C)=CC(=O)O [13-cis-retinoic acid] | 102 | 100 | 88.5 (inactive) | 123 (inactive)
O=C1C(=O)C(c2ccc(O)c(O)c2)Oc2cc(O)cc(O)c21 (stereo not given) [2-(3,4-dihydroxyphenyl)-3,5,7-trihydroxy-4H-chromen-4-one] | 81.2 | 74.4 | 103 (inactive) | 158 (active)
O=C(Nc1ccc(Cl)cc1)C1CCCN(C(=O)c2cccc(-c3ccco3)c2)C1 (stereo not given) | 86.8 | 98.7 | 95.1 (inactive) | 116 (inactive)
Cc1oncc1C(=O)Nc1ccc(C(F)(F)F)cc1 [Leflunomide] | 103 ± 3.5 | 107 ± 3.5 | 97.1 (inactive) | 101 (inactive)
NC(=O)Nc1sc(-c2ccc(F)cc2)cc1C(N)=O [IKK-2 Inhibitor IV] | 80.1 | 103 | 95.8 (inactive) | 186 (active)
Cl.Cl.OCCN1CCN(CCC=C2c3ccccc3Sc3ccc(C(F)(F)F)cc32)CC1 [cis-(Z)-Flupenthixol dihydrochloride] | 86.1 | 102 | 102 (inactive) | 125 (inactive)
C#CC1(O)CCC2C3CCC4=Cc5oncc5CC4(C)C3CCC21C (stereo not given) [Danazol] | 97.02 ± 0.7 | 98.36 ± 0.75 | 95.4 (inactive) | 100 (inactive)
CCN(CC)CCNC(=O)c1c(C)[nH]c(C=C2C(=O)Nc3ccc(F)cc32)c1C [Sunitinib] | 92.1 | 58.7 | 106 (inactive) | 173 (active)
CC(C)(CO)Cc1cc(C(C)(C)C)c(O)c(C(C)(C)C)c1 | 102 | 106 | 94.6 (inactive) | 109 (inactive)
COc1cc2nc(N3CCN(C(=O)c4ccco4)CC3)nc(N)c2cc1OC.Cl [Prazosin.HCl] | 107 | 105 | 92 (inactive) | 95.8 (inactive)
CCN(CC)CCCCNc1ncc2cc(-c3c(Cl)cccc3Cl)c(NC(=O)NC(C)(C)C)nc2n1 | 63.1 | 84.5 | 104 (inactive) | 115 (inactive)
CCCCCCCCCCCCCCCCC(=O)O [Heptadecanoic acid] | 99.9 | 94.9 | 103 (inactive) | 103 (inactive)

Compound | cell number (HCC1569 [1]) | cell number (TDF [2]) | H1.0 immunofluorescence intensity (TDF [3]) | H1.0 immunofluorescence intensity (HCC1569 [4])
Cn1nc2c3c(cccc31)C(=O)c1ccccc1-2 [JNK Inhibitor,                    Negative Control] | 102 | 95.3 | 90.4 (inactive) | 136 (inactive)
CCCn1c(=O)c2c(ncn2C)n(CCC)c1=O [1,3-Dipropyl-7-methylxanthine] | 99.5 | 101 | 93.1 (inactive) | 94.8 (inactive)
CCOC(=O)C1=C(COCCN)NC(C)=C(C(=O)OC)C1c1ccccc1Cl (stereo not given) [Amlodipine] | 98.4 | 106 | 93.5 (inactive) | 106 (inactive)
CC1(C)C2CCC1(C(=O)O)C(=O)C2 (stereo not given) [Ketopinic acid] | 103 | 102 | 99.7 (inactive) | 88.3 (inactive)
COc1cc2ncn(-c3cc(OCc4ccc(S(C)(=O)=O)cc4)c(C(N)=O)s3)c2cc1OC [Polo-like Kinase Inhibitor I] | 104 | 96.2 | 92.8 (inactive) | 112 (inactive)
COC1C(OC(=O)c2ccc(C)[nH]2)C(O)C(Oc2ccc3c(O)c(NC(=O)c4c[nH]c(C(=O)Nc5c(O)c6ccc(OC7OC(C)(C)C(OC)C(OC(=O)c8ccc(C)[nH]8)C7O)c(C)c6oc5=O)c4C)c(=O)oc3c2C)OC1(C)C (stereo not given) [Coumermycin A1] | 94.7 | 100 | 93.5 (inactive) | 101 (inactive)
O=C(O)C=Cc1ccc(O)c(O)c1 [Caffeic Acid] | 99.9 | 115 | 87.2 (inactive) | 84.5 (inactive)
Cl.O=c1n(CCCN2CCN(c3cccc(Cl)c3)CC2)nc2ccccn12 [Trazodone hydrochloride] | 102 | 116 | 89.5 (inactive) | 101 (inactive)
COC1CC(OC2C(C)C(=O)OC(C)C(C)C(OC(C)=O)C(C)C(=O)C3(CO3)CC(C)C(OC3OC(C)CC(N(C)C)C3OC(C)=O)C2C)OC(C)C1OC(C)=O (stereo not given) [Troleandomycin] | 102 ± 2.6 | 108.1 ± 0.42 | 97.2 (inactive) | 94.6 (inactive)
O=C1c2c(O)ccc(O)c2C(=O)c2c(NCCNCCO)ccc(NCCNCCO)c21 [Mitoxantrone] | 53.2 ± 8.2 | 3.71 ± 2.7 | 2090 (active) | 120 (inactive)
Cl.N[C@@H](CCC(=O)O)C(=O)O [L-Glutamic acid hydrochloride] | 103 | 114 | 90.1 (inactive) | 91.5 (inactive)
CC12CCC3c4ccc(O)cc4CCC3C1CCC2=O (stereo not given) [Estrone] | 102 ± 4.7 | 99.9 ± 9.3 | 96.7 (inactive) | 101 (inactive)
Cl.Cl.OCCN1CCN(CCCN2c3ccccc3Sc3ccc(C(F)(F)F)cc32)CC1 [Fluphenazine dihydrochloride] | 92.5 | 96.3 | 118 (inactive) | 133 (inactive)
CCCCCCCCC1OC1CCCCCCCC(=O)O (stereo not given) [Epoxy-oleic acid] | 97.7 | 99.9 | 96.8 (inactive) | 99.1 (inactive)
Cl.Cl.OCCN1CCN(CCCN2c3ccccc3Sc3ccc(C(F)(F)F)cc32)CC1 [Fluphenazine.2HCl] | 95.6 | 107 | 101 (inactive) | 116 (inactive)
CN=C(NC#N)NCCSCc1csc(N=C(N)N)n1 [Tiotidine] | 102 | 88.1 | 105 (inactive) | 99.1 (inactive)
CCN(CC)CCCCCCCCOC(=O)c1cc(OC)c(OC)c(OC)c1.Cl [TMB-8 hydrochloride] | 105 | 105 | 99.8 (inactive) | 84.2 (inactive)
CC1C(=O)N=C2Nc3cccc(Cl)c3CN21 (stereo not given) [Quazinone] | 111 | 106 | 94.9 (inactive) | 96.3 (inactive)
O=C(C=Cc1ccc(O)c(O)c1)c1ccc(OC2OC(CO)C(O)C(O)C2O)c(O)c1O (stereo not given) [Marein] | 99.4 | 108 | 92 (inactive) | 91.5 (inactive)
O=c1oc(Cl)c(Cl)c2ccccc12 [3,4-Dichloroisocoumarin] | 103 | 109 | 91.9 (inactive) | 88.1 (inactive)
CCCC(CCC)C(N)=O [2-propylpentanamide] | 112 | 106 | 97 (inactive) | 95.6 (inactive)
CC(C)C1CCC(C(=O)NC(Cc2ccccc2)C(=O)O)CC1 (stereo not given) [Nateglinide] | 105 | 112 | 96.1 (inactive) | 102 (inactive)
Cl.NO [Hydroxylamine hydrochloride] | 96.2 | 95.5 | 97.8 (inactive) | 89.7 (inactive)
Oc1cc2c(cc1O)C(c1ccccc1)CNCC2 (racemic) | 101 | 113 | 92.2 (inactive) | 93.5 (inactive)
CCCCCCC=CCCCCCCCCC(=O)O [10(E)-Heptadecenoic acid] | 97.6 | 95.4 | 98.4 (inactive) | 98.8 (inactive)
